Hits are enriched below; roughly 14% of the tested compounds scored in any of these assays.
Sm TGR block: qHTS Assay for the Inhibitors of Schistosoma Mansoni Peroxiredoxins. actives 3% (n = 360,000). Schistosoma mansoni thioredoxin glutathione reductase (TGR), Q962Y6. Potency, µM (highest dose often 114 µM), inactives show at the top dose activity change, negative = inhibition, actives largely listed as inhibitors. purified TGR, DTNB reduction, TNB absorbance 405 nm; further: potency means the concentration at half of the fitted maximal effect; nearly all actives have a fitted effect of over 60% in size
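TGR 20 nM + NADPH 100 uM (dispensed conc.), cpd preinc 15 min RT; start with NADPH (500 uM addition) then DTNB (15 mM addition). Kinetic TNB absorbance, 405 nm filter. Four-parameter Hill fit across titration.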
Pf growth 48h: Primary qHTS for delayed death inhibitors of the malarial parasite plastid, 48 hour incubation. P. falciparum luciferase growth in erythrocytes, 48 h. Potency, µM (series often up to 28.7 µM), for inactives: at the top dose activity change, negative = inhibition, actives largely listed as inhibitors. actives 5.9% (n = 310,000); further: potency means the concentration at half of the fitted maximal effect
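Firefly luciferase activity from engineered P. falciparum reports growth; inhibitors lower the luminescent signal. Cultures contained 2% hematocrit erythrocytes at 0.1% final parasitemia.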
HCMV antiviral: qHTS Assay for inhibitors of the human cytomegalovirus (HCMV); HFF cells, HCMV-luciferase reporter, 72 h; stronger effect = lower value; activity change, negative = inhibition, % at 57.5 µM; actives 4.5% (n = 410,000); AID 1259415, 2018; in the data active means activity change below about -60%; inconclusive means no clear call, values can overlap the other calls; inactive means above about -39%
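Cell-based, HFFs, 1000 cells/well, 16 h 37C; cpds in DMSO + HCMV-luc, MOI 1 PFU/cell; 72 h 37C; OneGlo luminescence after 5 min RT; norm. to buffer vs Salinomycin 10uM.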
FBPA Giardia inh: qHTS Assay for Inhibitors of Fructose-1,6-bisphosphate Aldolase from Giardia Lamblia. purified Giardia FBPA. Potency, µM (highest dose often 59.6 µM), without a hit: at the highest dose activity, negative = inhibition, usual class: inhibitors. actives 0.71% (n = 290,000). AID 2451, 2010; further: potency means the concentration at half of the fitted maximal effect; nearly all actives have a fitted effect of over 55% in size
Target sequence (A8B2U2 whole entry, looked up): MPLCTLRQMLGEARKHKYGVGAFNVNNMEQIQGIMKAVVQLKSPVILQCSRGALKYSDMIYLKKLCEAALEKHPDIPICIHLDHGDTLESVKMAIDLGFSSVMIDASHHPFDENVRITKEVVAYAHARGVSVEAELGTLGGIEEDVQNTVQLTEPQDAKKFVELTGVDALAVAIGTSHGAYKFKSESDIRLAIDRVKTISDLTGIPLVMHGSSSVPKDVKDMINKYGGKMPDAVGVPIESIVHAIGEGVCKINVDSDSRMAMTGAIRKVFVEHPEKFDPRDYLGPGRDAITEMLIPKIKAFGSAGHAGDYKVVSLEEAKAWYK
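Giardia FBPA (40 nM reagent) was preincubated 10 min at RT with compound (up to 57.5 uM final), then substrate plus GAPDH/TPI/NAD/arsenate coupling system with diaphorase/resazurin was added; resorufin fluorescence (525/598 nm) was read after 20 min.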
Pf growth 96h: Primary qHTS for delayed death inhibitors of the malarial parasite plastid, 96 hour incubation. P. falciparum luciferase reporter growth, 96 h. Potency, µM (series often up to 28.7 µM), inactives show at the highest dose activity change, negative = inhibition, most hits filed as inhibitors. actives 6.9% (n = 320,000). AID 504834, 2011; further: potency means the concentration at half of the fitted maximal effect
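P. falciparum expressing integrated firefly luciferase, in erythrocytes at 2% hematocrit, 0.05% parasitemia, incubated with compounds 96 h at 37 C, 5% CO2. Growth inhibition read as loss of luminescence; two-generation exposure targets delayed-death apicoplast inhibitors.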
* marks the source's active call; other numbers are inactive results; u = inconclusive; x = not tested or not shown; [ ] = remark or other dose. Unless noted, the call rests on the fitted dose curve; in most records, active means well fitted curve in the direction sought with a large enough effect; inconclusive means small, poorly fitted or top-dose-only effect, or another doubt; inactive means no such curve, though single readings can be large; an effect the other way counts as inactive or inconclusive. On the % scale 0 is the no-effect control and ±100 the full control effect.

SMILES	Sm TGR block	Pf growth 48h	HCMV antiviral	FBPA Giardia inh	Pf growth 96h
O=C1NC(=O)N(Cc2ccccc2Cl)C(=O)/C1=C/c1cccs1	-22%	-9%	-97*	-3%	u
CC(=O)c1cccc(NS(=O)(=O)c2cc(-c3onc(C)c3C)ccc2C)c1	6%	x	-34	x	x
COCC1CCCN(Cc2cn(Cc3ccccc3)nc2-c2cc3ccccc3o2)C1 (centres undefined)	3%	u	-78*	0%	-17%
C=CCN1C(=O)/C(=C\c2ccc(N3CCOCC3)o2)C(=O)NC1=S	50µM*	7%	-18	-16%	u
NC(N)=NC(N)=Nc1ccc(SC(F)(F)F)cc1	6%	15µM*	-17	1%	3.3µM*
Cc1c(CCC(=O)N2CCCCC2)c(=O)oc2cc3occ(C(C)(C)C)c3cc12	-2%	x	2	x	x
S=C(Nc1ccccc1Cl)N(Cc1ccccc1)Cc1cccnc1	-18%	-20%	14	-1%	48%
CC(C)(C)c1nnc(NS(=O)(=O)c2ccc(F)cc2)s1	x	x	5	x	x
CN(C)c1ccc(NC(=O)CC2NCCNC2=O)cc1 (centres undefined)	-5%	12%	-4	4%	0.21µM*
COc1ccc(O[C@H]2C=C[C@@H](c3ccccc3)O[C@H]2COC(=O)CC/C(C)=N\O[C@@H](C)c2cc(-c3c(C)cc(C)cc3C)no2)cc1	x	x	x	1%[12.9 µM]	x
c1cc2c(cc1C1CCCCC1)c1c3n2CCN[C@H]3CCC1	x	x	x	5%	x
CCOC(=O)C(C)c1c(C(=O)c2ccc(C)nc2)c2ccccc2n1C (centres undefined)	0%	3.7µM*	17	2%	4.7µM*
COc1cccc(C(=O)Oc2c(Br)cc(Br)cc2/C=N/NC(=O)c2cc(C)[nH]n2)c1	3%	u	-97*	2%	4%
CC(=O)Nc1ccc(S(=O)(=O)N2CCC(c3nnc(-c4ccc(C)cc4)o3)CC2)cc1	-1%	u	-96*	8%	u
NCCC[C@@H](CC(=O)N[C@@H]1CCCC[C@H]1C(=O)N[C@H](CC(=O)N[C@@H](CCC(=O)O)CC(=O)O)Cc1c[nH]c2ccccc12)NC(=O)C[C@H](CO)NC(=O)[C@@H]1CCCC[C@H]1N	x	x	x	-21%	x
Nc1nc(-c2ccccn2)nc(N)c1Cc1ccccc1F	0%	u	-102*	0%	5.2µM*
COc1ccc(CNC(=O)COC(=O)c2cc(C)nc3ccccc23)cc1	x	x	40	x	x
Cc1cc(C)n(C2CC(=O)N(c3cccc(Cl)c3)C2=O)n1 (centres undefined)	25µM*	35%	3	-1%	-24%
Cn1c(-c2ccccc2)c(C(=O)CCl)c2ccccc21	6.3µM*	u	-101*	-1%	-27%
CCN1CCN(c2nc3c(c(=O)[nH]c(=O)n3C)n2CCSc2nc3ccccc3s2)CC1	-26%	x	33	-3%	22%
Cc1ccc(S(=O)(=O)N2CCN(S(=O)(=O)c3ccccc3Br)C2=O)cc1	x	x	-20	x	x
Cc1ccc(NC(=O)c2cc(C(=O)c3cc(Cl)ccc3O)cn(-c3ccc(C)cc3)c2=O)cc1	-1%	0.33µM*	-70*	-5%	0.19µM*
Cc1cccc(-n2ncc3c(NCCN4CCOCC4)ncnc32)c1	13%	0%	73	-8%	-18%
COC(=O)c1cn(-c2ccc(Cl)cc2)c(=O)c2ccccc12	-11%	2.9µM*	-14	2%	x
C(=C\n1nnc2ccccc21)/c1ccc[nH]1	25µM*	-1%	-8	x	40%
SMILES	Sm TGR block	Pf growth 48h	HCMV antiviral	FBPA Giardia inh	Pf growth 96h
O=C(CN1CCN(c2ccc(O)cc2)CC1)Nc1cc(S(=O)(=O)N2CCCC2)ccc1Cl	u	9.3µM*	u	u	u
Cc1ccc(N(C(=O)CNC(=O)c2ccco2)C(C(=O)NC2CCCCC2)c2ccncc2)c(C)c1 (centres undefined)	-15%	12µM*	6	x	-6%
Cc1ccc(NC(=O)c2cccc(S(=O)(=O)N3CCCCC3)c2)cc1	0%	3%	-33	10%	u
Cc1onc(-c2ccccc2)c1C(=O)OCC(=O)c1ccc[nH]1	x	x	5	x	x
CC(=O)OC1CCC23CC1(C)CCC2C(C)(C)CC3OC(C)=O (centres undefined)	x	x	x	0%	x
COCCn1c(SCC(=O)Nc2cccnc2Cl)nc2cc(Cl)ccc2c1=O	10%	u	-26	x	u
Cc1cc(=O)[nH]c(/N=C(\N)Nc2ccc(SC(F)F)cc2)n1	-4%	-16%	-10	-18%	31%[5.75 µM]
CC(C)COC(=O)c1cc(-c2ccc(/C=N/n3cnnc3)o2)ccc1Cl	22µM*	23%	24	4%	x
CCOC(=O)c1ccc(N2C(=O)c3n[nH]c(C)c3C2c2ccc(OC)cc2OC)cc1 (centres undefined)	-7%	u	22	6%	12µM*
CC/C(=N\NC(=O)c1ccc2c(c1)OCO2)C12CC3CC(CC(C3)C1)C2	-4%	34%	32	-8%	x
COc1ccc(C2=NOC(COc3ccc4c(C)cc(=O)oc4c3)C2)c(OC)c1 (centres undefined)	-4%	u	-69*	0%	u
CCOC(=O)c1ccc(-n2ccnc2)c(NC(=O)c2ccc(C(C)(C)C)cc2)c1	-10%	13µM*	-19	4%	15µM*
CC(=O)c1ccccc1NC(=O)c1cc(S(=O)(=O)N2CCOCC2)ccc1N1CCCC1	-31%	u	2	x	u
CCOc1ccc(CN2CCN(CC(O)Cn3c4ccccc4c4ccccc43)CC2)cc1 (centres undefined)	0%	2.1µM*	-1	1%	u
COc1cccc(CNC(=O)c2ccc3c(c2)c(C)c(C)n3Cc2ccccc2)c1OC	7%	x	u	x	x
COc1cc([C@H]2NC(=O)C[C@H]2C(=O)OCc2ccccc2)ccc1OC(C)C	x	x	-15	x	x
O=C(O)CCC(=O)NNC(=O)c1ccc(Br)cc1	-2%	6%	85	3%	u
CCOC(=O)c1cnc(-c2ccccc2)nc1Oc1ccc(Cl)cc1	21%	u	-6	9%	16%
